This is a sample that favours compounds with a hit; in the whole collection about 6.8% have one here.
Spn MK inh = S. pneumoniae mevalonate kinase inhibition; inhibition, % at 10 µM; purified MK, PK/LDH-coupled NADH absorbance 340 nm; actives 0.48% (n = 65,000);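 active = ranked among the strongest by inhibition in the single 10 µM screen, a fixed top-ranked set picked for dose follow-up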
NADH coupling = inhibition of NAD/NADH coupling enzymes, library profiling; coupled PK/LDH NADH assays, four targets; IC50, µM (doses to about 10 µM); actives 0.02% (n = 65,000); AID 774;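 active = single-dose screening hits from any of four coupled enzyme assays that gave an IC50 when retested across doses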;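 also: the DPM-DC format reads NADH fluorescence rather than 340 nm absorbance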
PMK inhibit = blocks S. pneumoniae phosphomevalonate kinase | inhibition, % at 10 µM | AID 539 | purified PMK, PK/LDH-coupled NADH absorbance 340 nm | actives 0.49% (n = 65,000);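 active = top-ranked compounds by inhibition in the single 10 µM screen, taking a fixed number of the strongest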
A340 absorber = compounds absorbing at 340 nm; 65,000 tested, under 10 active; fold change at 10 µM; compound absorbance at 340 nm, fold over control;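 active = at 10 µM dose, initial 340 nm absorbance at least 2 fold that of control wells; inactive = change under 2 fold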;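 also: initial absorbance extrapolated from kinetic A340 decline of NADH oxidation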
DPM-DC inhibit = inhibitors of Streptococcus pneumoniae diphosphomevalonate decarboxylase. purified DPM-DC, PK/LDH coupled NADH fluorescence. calls only at 10 µM. AID 556. actives 0.49% (n = 65,000);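 active = the 320 compounds with the highest percent inhibition in the single-dose primary screen, excluding strongly autofluorescent ones, cut at about 32% in these data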;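 also: kinetic rate of NADH fluorescence loss reporting ADP formed by the decarboxylase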
Autofluor 339 = intrinsic fluorescence of library compounds, ex339/em460 – biochemical, MLSMR library, data from DPM-DC assay, artefact control, profiling panel; compound autofluorescence, ex339/em460 nm, NADH buffer; hits give high values; 1 = no-compound wells, NADH background; fluorescence fold increase at 10 µM; actives 5.5% (n = 65,000);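 active = at 10 µM, mean starting fluorescence two-fold or more over control wells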;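 also: signal is the first read of a kinetic run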
A number is an active result; 0 = inactive; - = not tested or not shown; + = active, no number; [ ] = another dose, or the depositor's remark.

SMILES | Spn MK inh | NADH coupling | PMK inhibit | A340 absorber | DPM-DC inhibit | Autofluor 339
COc1ccc(-c2nc(C#N)c(NCc3ccccc3Cl)o2)cc1OC | 0 | 0 | 0 | 0 | - | 4
NC(=O)CCN(Cc1ccccc1)S(=O)(=O)c1ccccc1 | 0 | 0 | 28 | 0 | 0 | 0
COc1ccc(C(=O)COC(=O)CCCn2c(=O)oc3ccccc32)cc1 | 0 | 0 | 0 | 0 | 0 | 0
Clc1ccc(C(c2nnnn2C2CCCC2)N2CCN(Cc3ccncc3)CC2)cc1 (centres undefined) | 0 | 0 | 25 | 0 | 0 | 0
O=C(c1ccccc1-c1nc2ccccc2[nH]1)N1CCCCC1 | 0 | 0 | 0 | 0 | 0 | 0
Cc1[nH]nc2c1C(c1ccc(F)cc1)C1=C(CC(C)(C)CC1=O)N2 (centres undefined) | 0 | 0 | 0 | 0 | - | 3.1
Cc1cc(C)c2cc(C#N)c(N3CCCC3)nc2c1 | 0 | 0 | 0 | 0 | 0 | 2.2
Cn1c(-n2c(CCN3C(=O)c4ccccc4C3=O)nc3ccccc3c2=O)nc2ccccc21 | 0 | 0 | 0 | 0 | 0 | 0
COc1cccc(OC)c1OCCCc1c(C)n[nH]c1C | 0 | 0 | 0 | 0 | 0 | 0
O=C(NCc1ccco1)c1ccc2nc3sc4c(c3c(=O)n2c1)CCCC4 | 0 | 0 | 0 | 0 | 0 | 0
CCC(=O)N1CCN(c2nc(-c3ccccc3)c3c(c2C#N)CCCC3)CC1 | 0 | 0 | 0 | 0 | - | 2.1
O=C(CN1CCN(C2CCCCC2)CC1)c1ccc2cc[nH]c2c1 | 0 | 0 | 0 | 0 | - | 2.1
CCCc1cc(N2CCCC2)n2nc(C)c(-c3ccccc3)c2n1 | 0 | 0 | 0 | 0 | 0 | 2.9
CN1CCN(Cc2cc(=O)oc3cc4c(cc23)CCC4)CC1 | 0 | 0 | 0 | 0 | 0 | 0
CCN1CCCC1CN(Cc1cc2cc(OC)ccc2[nH]c1=O)C(=O)NCc1ccccc1 (centres undefined) | 0 | 0 | 0 | 0 | - | 4.3
CCc1cc(=O)oc2cc(C)cc(OCc3nn[nH]n3)c12 | 0 | 0 | 0 | 0 | - | 3.8
O=C(C1CCCN(S(=O)(=O)c2ccc(F)cc2)C1)N(Cc1cccs1)C1CC1 (centres undefined) | 0 | 0 | 0 | 0 | 0 | 0
COc1ccc2c(C)cc(=O)oc2c1C | 0 | 0 | 0 | 0 | - | 2.1
c1coc(CNc2nc(N3CCCCC3)nc3ccccc23)c1 | 0 | 0 | 0 | 0 | - | 3.7
O=C(c1ccc(CS(=O)(=O)Cc2ccc(Cl)cc2)o1)N1CCCC1 | 0 | 0 | 26 | 0 | 0 | 0
COc1cc(COCC(O)CN2CCOCC2)cc(OC)c1OC (centres undefined) | 0 | 0 | 0 | 0 | 0 | 0
COc1cc2c(cc1OC)-c1cc(OCc3cccnc3)nc(=O)n1CC2 | 0 | 0 | 0 | 0 | - | 2.9
CCOC(=O)c1ccc2[nH]c3c(c2c1)CN(C)CC3 | 0 | 0 | 0 | 0 | 0 | 0
CC(NC(=O)OC1CCCCC1)N1C(=O)C2C3C=CC(C3)C2C1=O (centres undefined) | 0 | 0 | 0 | 0 | 0 | 0
O/N=C1/CCc2nonc2/C1=N/O | 0 | 0 | 0 | 0 | 0 | 0
SMILES | Spn MK inh | NADH coupling | PMK inhibit | A340 absorber | DPM-DC inhibit | Autofluor 339
C/C(O)=c1/ccc2cccc3nc(C)nc1c23 | 0 | 0 | 0 | 0 | 0 | 3
CC1=Nc2ncnn2C(c2ccccc2)/C1=N\O (centres undefined) | 0 | 0 | 0 | 0 | 0 | 0
CNC(=O)c1[nH]cnc1C(=O)Nc1cccc(OC)c1 | 0 | 0 | 0 | 0 | 0 | 0
COCc1cc(C)c(C#N)c(=S)[nH]1 | 58 | 0 | 0 | 0 | 0 | 0
O=C(NC1CCCCC1)c1cnn2c(C(F)(F)F)cc(-c3ccco3)nc12 | 0 | 0 | 0 | 0 | 0 | 2.5
Cc1c(NC(=O)CN2c3cccc4cccc(c34)S2(=O)=O)c(=O)n(-c2ccccc2)n1C | 0 | 0 | 0 | 0 | +[may fluoresce] | 2.5
COC(=O)c1ccc(COC(=O)C23CC4CC(CC(O)(C4)C2)C3)o1 | 0 | 0 | 0 | 0 | 0 | 0
C=CCn1c(=N)c(C(=O)NCCCOC)cc2c(=O)n3cc(C)ccc3nc21 | 0 | 0 | 0 | 0 | - | 3.8
COc1ccc(NCc2nnc(SCC#N)n2-c2ccccc2OC)cc1 | 0 | 0 | 0 | 0 | 0 | 0
COc1cc2c(cc1OC)-c1cc(N3CCCCCC3)nc(=O)n1CC2 | 0 | 0 | 0 | 0 | 0 | 2.5
Cc1noc2nc(-c3cccs3)cc(-c3nnc4n3CCCCC4)c12 | 0 | 0 | 0 | 0 | - | 2.1
COC(=O)c1ccc2[nH]c(C)cc(=O)c2c1 | 0 | 0 | 0 | 0 | - | 2.3
COc1ccc(NC(=O)c2nc[nH]c2C(=O)Nc2ccccc2C)cc1 | 0 | 0 | 0 | 0 | 0 | 3.2
Cc1ccc(S(=O)(=O)N2CCN(C(=O)C3Cc4ccccc4CN3C(=O)c3ccco3)CC2)cc1 (centres undefined) | 0 | 0 | 0 | 0 | 0 | 0
